# Measured values reported in PubChem BioAssay (NCI).
# Compounds without any hit were thinned out: in the full panel of roughly 83,000, 20% have a hit.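 Method: cells in 96-well plates; compound added at one concentration; 48 h incubation; percent growth measured; values under 10 scored active.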 The source made the active and inactive calls.
# System: SN12C renal
# Assay: NCI-60 one-dose screen, 48 h (100 = growth as untreated, 0 = no growth, -100 = all killed)
# Conditions: 10 µM
row,Compound,growth
1,CNC(=O)c1cc(Oc2ccc3c(c2)sc2nc(-c4ccc(N)cc4)cn23)ccn1,29.4% (inactive)
2,COc1ccc2c(c1)OC(N)=C(C#N)C2c1cc(OC)c(OC)c(OC)c1 (stereo not given),25% (inactive)
3,S=C(NCc1ccccc1)NCc1ccccc1,96.3% (inactive)
4,CC(=O)OC1C=CC(OC(C)=O)O1 (stereo not given),89.8% (inactive)
5,Cc1ccc(Cl)cc1NC(=O)CCl,84% (inactive)
6,CCC(C)[C@H](NC(C)=O)C(=O)N[C@@H](CCCNC(=N)N)C(=O)N[C@@H](CCCCN)C(=O)N[C@@H](CC1CCC(O)CC1)C(=O)NC(C(=O)N[C@@H](CCSC)C(=O)N[C@@H](CCCNC(=N)N)C(=O)N[C@@]1(C)CCC/C=C\CCC[C@@](C)(C(=O)NC(C(=O)N[C@@H](CCC(=O)O)C(=O)N[C@@H](CC(C)C)C(=O)N[C@H](C(=O)N[C@@H](CCC(=O)O)C(N)=O)C(C)C)[C@@H](C)O)NC(=O)[C@H](CCC(N)=O)NC(=O)[C@H](CC(C)C)NC(=O)[C@H](CC(C)C)NC1=O)[C@@H](C)O (stereo not given in full),93.2% (inactive)
7,COc1cc2cc(Oc3ccc(NC(=O)c4cccc(C(F)(F)F)c4)cc3)c(C)nc2cc1OC,36.9% (inactive)
8,COC(=O)C1(O)NC(=C(C#N)C#N)C(C#N)=C1C(=O)c1ccc(OC)c(OC)c1 (stereo not given),96.7% (inactive)
9,COc1ccc(-c2onc(N)c2-c2cc(OC)c3c(c2)OCO3)cc1,25.9% (inactive)
10,NC(N)=N/N=C(\c1ccccc1)C(O)c1ccccc1 (stereo not given),99.6% (inactive)
11,COc1cc2cc(Oc3ccc(NC(=O)c4ccccc4)cc3)c(C)nc2cc1OC,81% (inactive)
12,CS(=O)(=O)c1nccc(-c2c(-c3cccc(OCc4ccc(F)cc4)c3)nc3sccn23)n1,77.7% (inactive)
13,CCOC(=O)c1cc(C(=O)c2ccc(F)cc2F)n2ccccc12,95.9% (inactive)
14,O=C(N/N=C/c1ccc(Cl)cc1)c1ccccc1Nc1cccc(C(F)(F)F)c1,91.3% (inactive)
15,CC(C)(C)OC(=O)N1CCc2c(sc3ncnc(N/N=C/c4ccccc4Br)c23)C1,78.7% (inactive)
16,CC(C)N(CCOc1ccc(-c2nc3sccn3c2-c2ccnc(S(C)(=O)=O)n2)cc1)C(C)C,87.8% (inactive)
17,CN(C)CCCOc1ccc(NC2=C(Cl)C(=O)C(Nc3ccc(OCCCN(C)C)cc3)=C(Cl)C2=O)cc1,-91.6% (active)
18,COc1cccc(C2C(C#N)=C(N)Oc3cc(N)ccc32)c1 (stereo not given),36.3% (inactive)
19,Cc1ccc(NCCN(C)CC(C)O)c2c(=O)c3ccccc3sc12 (stereo not given),49.6% (inactive)
20,CCCCN(CCCC)C(=O)[C@H](CC)[C@@H]1CC[C@@H](C)[C@@H]([C@H](C)[C@@H](O)[C@@H](C)C(=O)[C@H](CC)C2O[C@]3(C=C[C@@H](O)[C@]4(CC[C@@](C)([C@H]5CC[C@](O)(CC)[C@H](C)O5)O4)O3)[C@H](C)C[C@@H]2C)O1 (stereo not given in full),3.56% (active)
21,CC(C)N(CCOc1cccc(-c2nc3sccn3c2-c2ccnc(S(C)(=O)=O)n2)c1)C(C)C,83.9% (inactive)
22,NC(=O)c1cccc(-n2ccc3cc(NC(=O)Nc4ccc(Cl)c(C(F)(F)F)c4)ccc32)n1,73.4% (inactive)
23,COc1cccc(-c2nc3sccn3c2-c2cccc(S(C)(=O)=O)c2)c1,99.1% (inactive)
24,COc1ccc(Cl)cc1Nc1nc(C(F)(F)F)ccc1C(=O)N/N=C/c1ccc(Cl)cc1,49% (inactive)
25,CCOc1ccccc1/C=N\N=C\c1ccccc1O,93.5% (inactive)
26,CN(C)c1ccc(/C=N/NC(=O)c2ccccc2Nc2cccc(C(F)(F)F)c2)cc1,87.6% (inactive)
27,COc1cc2cc(Oc3ccc(NC(=O)Nc4cccc(C(F)(F)F)c4)cc3)c(C)nc2cc1OC,17.2% (inactive)
28,O=C(Nc1cc(Cl)cc2c1-c1ccc(Cl)cc1C2O)C(Cl)Cl (stereo not given),82.2% (inactive)
29,C/C(=N\O)c1ccc(NC(=O)CSc2nnc(-c3ccccc3)n2-c2ccccc2)cc1,72.4% (inactive)
30,CCN(CC)CCCOc1cccc2c1C(=O)c1cccc(OCCCN(CC)CC)c1C2=O,31.2% (inactive)
